Reference: the supplement of paper PMC3334620
In all, about 33,000 sequences were measured (“E-score (-0.5 to 0.5)”: median about -0.036, highest 2% from about 0.37 on). What follows is part of a selection rich in the highest values, with near analogues and random picks from the rest.

Biological target: T1, Yer064c (UniProt P40041)
T1 sequence: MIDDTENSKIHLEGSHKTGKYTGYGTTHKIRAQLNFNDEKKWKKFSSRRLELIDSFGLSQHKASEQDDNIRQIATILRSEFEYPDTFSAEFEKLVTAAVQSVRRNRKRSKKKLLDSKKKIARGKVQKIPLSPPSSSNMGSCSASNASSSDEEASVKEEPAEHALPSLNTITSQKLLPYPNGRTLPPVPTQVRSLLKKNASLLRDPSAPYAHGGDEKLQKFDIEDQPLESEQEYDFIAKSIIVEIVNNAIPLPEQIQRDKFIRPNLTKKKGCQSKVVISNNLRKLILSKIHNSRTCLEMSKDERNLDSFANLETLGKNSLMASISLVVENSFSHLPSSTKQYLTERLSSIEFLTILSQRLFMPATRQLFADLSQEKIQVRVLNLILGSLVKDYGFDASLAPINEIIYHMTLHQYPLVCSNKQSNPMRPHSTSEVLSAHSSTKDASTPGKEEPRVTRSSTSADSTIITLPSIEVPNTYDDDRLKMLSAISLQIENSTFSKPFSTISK
Assay: PBM E-score (8-mer binding enrichment) (E-score (-0.5 to 0.5)); higher = stronger / more preferred TF binding
Conditions: protein concentration: 200 nM; construct: GST-full length
Method in brief: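 For each ungapped eight-base word taken together with its reverse complement, the Universal PBM Analysis Suite assigned an E-score. Binding data came from GST-tagged yeast transcription factors, applied at about 100-200 nM, on universal all-10-mer Agilent arrays made double-stranded by primer extension. Fluorescent anti-GST marked bound protein, and scans were normalised with masliner.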

Sequence	PBM E-score
ATTCATTG	0.214
GACTACAC	0.399
CAGACGAG	-0.0357
ACGACTCT	0.404
GACTCTCA	0.418
CCACTAAG	0.0593
ACGAGTCC	0.289
GAATCAAA	0.268
CCTCATGC	-0.144
AAATCAAG	0.0497
CCCCACCC	-0.0582
AGATTCGC	-0.0217
TAGCCATA	0.28
AGGTAACG	-0.0878
AAACGAGA	0.0214
ATGCAACC	-0.254
CACTCCCA	0.0058
GTAGTCAA	0.445
ATACAAGC	-0.123
AAATCACA	0.219
GGCCGGGA	-0.134
GTCGCTCA	0.171
ATTAGTTA	0.153
AGTCTTTC	0.372

Sequence	PBM E-score
CTAGTCAC	0.461
AGCCACTC	0.0575
CCTTTACC	-0.149
ATGAGTTG	0.194
AGTCGCTG	0.303
CTACTGAG	0.157
AGTTGCCC	0.00742
ACTCAGTG	0.251
GAGTCCTA	0.399
AAGGACTG	0.184
ATTTTTCG	0.00581
TGCGTAAA	0.026
CGTGAGTC	0.48
CTGACTGC	0.348
CTCGGTGA	0.137
GACTGGGC	0.0848
CAGTCAAG	0.267
TACTCCGA	0.0904
CGTCACGC	-0.184
AATATCCG	-0.0742
CTGCATTC	-0.0186
ACACTCCG	-0.136
GGGAAACC	-0.0566
GGAACTGA	-0.00126

Sequence	PBM E-score
AGGTGAGC	-0.00638
CGTGCGTC	-0.13
AGTCTCCC	0.382
ACCCCTTA	-0.00226
CTGCGGAC	-0.0565
AATCATGT	0.453
CGTAATCC	-0.0532
CTTGCCGC	-0.264
CGTCTTTC	-0.108
GGAGTTAC	-0.0565
GCGATAAC	-0.135
CCGCTAGC	-0.334
AAGACTTA	0.33
AAGAGCCC	-0.196
AGTACTCC	0.171
GGAACCAA	-0.106
CTGACTAA	0.48
CGGTCACA	-0.132
CGGAGTCC	0.307
AGTGATTC	0.405
AGGACTGA	0.244
ATAGTCCC	0.148
CGTGATAC	-0.131
GAAAGAAA	-0.0206

Sequence	PBM E-score
ATGTAGCA	-0.146
AGTCACGA	0.466
CTCCCGAG	0.0821
GAACTCAA	0.145
ACGATTGA	0.216
ACGTCACG	-0.289
CGTCATAC	0.192
ACTCTCAG	0.125
ACTCTTCG	0.213
TCTAATAA	0.115
GGTTTACA	-0.0888
ATTGACAC	0.0304
GCTCCAAC	-0.164
GAATCAGC	0.417
GAGACTTA	0.24
CATCTCGC	0.0122
ACAATGCT	-0.0617
CTGCATCA	-0.0294
CATTTTGC	-0.0161
ACTGTGAC	0.397
AACTATTA	-0.00806
ACCGATCT	-0.255
GCAGTCCA	0.123
ATATATCA	-0.0122

Sequence	PBM E-score
CTGAGAGA	-0.0026
CACTACAA	0.0688
CATCATAC	0.215
AAAAGACA	-0.0266
CAGTCAGG	0.333
CAATCCGG	-0.0586
CTACAGAC	-0.184
CAGTCATG	0.458
AATGGGCT	-0.041
CCTTAGTC	0.41
GATAGGCC	-0.339
CGGCCCGA	-0.157
CACTGTGG	-0.177
AGACTAAG	0.383
CCCTCTTA	-0.103
AAGACTTC	0.241
AGACTCAA	0.444
GAGAAGCC	-0.201
ATGACTCG	0.491
CGATTCCA	-0.102
ACAAGACT	0.37
CTATAGTC	0.37
CCTCATAC	-0.153
AGACTCAT	0.467

Sequence	PBM E-score
AACGAGAC	0.0315
ACACTCGC	0.111
ATGACCGC	-0.075
AGTCACCG	0.476
GTAAGTCA	0.448
GAGACGAA	-0.0519
GCGCAGGA	-0.0398
AATAGTCC	0.241
GGTCAAGA	-0.0401
CCAAGTCA	0.317
GTACAGGA	-0.0544
GCGAATCC	-0.066
CTCATGAA	0.202
AGTTAGTA	0.196
ACCCTATG	0.155
CTACTAAG	0.0152
ACTGGGAC	0.0246
GACTCCAC	0.37
ACTAAGTA	0.235
TAGTCAGA	0.457
CGAGCAGA	-0.0955
AGTTAGTC	0.447
ACTTGACG	-0.0474
AACTCTCC	-0.159

Sequence	PBM E-score
AATCATTA	0.397
AAGGACCA	-0.026
ACCCTGTG	-0.0328
ATACTCAT	0.371
GCAAGTCA	0.361
CACTCCTA	-0.0701
GAGTACTC	0.381
AAAGTCCC	-0.235
AAACACCT	0.129
ACTACTCA	0.344
CAGGACTC	0.344
CTATAGCC	-0.0342
TCCCAGCA	-0.0166
CGACACTA	-0.0389
CCTAGTCG	0.263
CATCCTAA	0.0625
ACGACTAC	0.415
CTTACTCC	0.128
CCCAGCTA	-0.0347
GTCATACA	0.374
AATACCAC	-0.172
ACTAATCC	0.208
AGGTCACT	0.0701
GGTCATAC	0.123

Sequence	PBM E-score
CATGACGA	0.0513
GACAGTCA	0.409
TGGCTCAA	0.332
CCAATCAG	0.0381
AGGTCGTA	0.0488
AGTGATAC	0.0829
GCCATTCA	-0.0419
AAGGACGA	-0.0247
CATTACCC	0.0868
GAGCGTCA	-0.0316
GACTATGC	0.397
ATTCACCG	0.0472
AAGCGACT	0.369
CTAATCAC	0.393
ATCCATTC	0.0758
CCGCAAGC	-0.268
CAAAGCCG	-0.176
CAGTCTCC	0.211
GAGGCCAC	-0.319
AAGTCATG	0.465
CACTCGAA	0.212
CTTTCAAA	0.0256
CATCATTA	0.161
CGTCAGCA	-0.0315

Sequence	PBM E-score
AGTCTTCA	0.408
AATCATAT	0.428
CCCGCTGC	-0.00295
GAACTAAC	-0.0243
ATTTAATA	0.117
AGCTACCA	0.0223
CTTGACGC	-0.268
CAATCACC	0.343
ATGGCGGG	-0.0628
ATCGAGTA	0.138
AACTCAGA	0.164
AGCGGATG	-0.0548
GCGGCGAA	-0.17
AGGAGTCC	0.297
ATTCTCTG	0.0149
ACTACTAA	0.25
TCCACAAA	0.0257
GCGAGCCC	-0.21
GGACTCAC	0.43
AGTACTCG	0.261
AGCAGGTA	-0.131
GCTCACCC	-0.0459
CGAATCAA	0.272
AGTCACCC	0.479

Sequence	PBM E-score
ATGTCAGA	-0.0808
AAAGGAAG	-0.0963
AGCGCTGG	0.0943
CCTAGTCA	0.446
CTCATGAC	0.381
GCGATTGA	0.145
AGAGTACA	0.171
CTCATCGA	0.173
TAATGCTA	0.15
GCGAAAAC	-0.131
ACAGTCGT	0.198
TAGAGTCA	0.469
CGATGTCA	-0.0638
AGTTTAGG	0.0907
CAGAGGGA	-0.199
CCTCACGA	-0.0431
AGAGTCCG	0.212
CGACTATC	0.359
ACGCATAT	-0.225
CAAGAGTC	0.434
ATCGAGTC	0.389
ACTCATAC	0.393
AGGACTCG	0.306
TGGACTAA	0.348

Sequence	PBM E-score
CTGATTCA	0.45
CAACTAAC	0.132
AAAAACCT	0.111
GAACTGAC	-0.0132
ACGACTCC	0.423
CTATCCCA	-0.208
GTGTTGGA	-0.127
CTCGATTA	0.186
AAGTCAGC	0.422
AGAAGGGG	-0.324
ACCGGCAG	-0.243
AAAGTGAC	0.305
CTGGCGCC	-0.331
CATGACTA	0.491
AAATCATT	0.359
GGAGTCAA	0.431
AGTCAAGC	0.358
CATTAGGA	0.0671
